Bioassay records (PubChem BioAssay)
GLP1R inv ag – inverse agonists of human GLP-1 receptor; P43220; HEK293 GLP-1R CRE-luciferase, luminescence, 24 h; GLP-1R form is constitutively active; Potency, µM (series often up to 38.3 µM), inactives show at the highest dose activity change, negative = inhibition, most hits filed as inhibitors; hit rate 1.6% among 410,000; also: potency is read from the fitted curve at half-maximal effect; % is scaled to controls: 0 for no effect and ±100 for the full control effect; nearly all actives have a fitted effect of over 55% in size
Target sequence (P43220 whole entry, looked up): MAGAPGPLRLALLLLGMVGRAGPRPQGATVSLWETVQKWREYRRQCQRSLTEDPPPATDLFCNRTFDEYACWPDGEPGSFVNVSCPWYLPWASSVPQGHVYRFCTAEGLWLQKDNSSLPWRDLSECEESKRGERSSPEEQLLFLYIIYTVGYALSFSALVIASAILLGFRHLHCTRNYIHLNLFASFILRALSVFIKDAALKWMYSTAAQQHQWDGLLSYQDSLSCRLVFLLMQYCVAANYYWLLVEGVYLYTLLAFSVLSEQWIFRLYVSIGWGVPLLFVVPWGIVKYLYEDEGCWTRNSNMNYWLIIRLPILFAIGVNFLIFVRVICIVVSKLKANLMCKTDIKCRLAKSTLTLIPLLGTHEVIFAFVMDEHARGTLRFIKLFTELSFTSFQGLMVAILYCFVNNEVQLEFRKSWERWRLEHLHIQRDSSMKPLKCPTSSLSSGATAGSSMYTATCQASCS
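Cells are plated, allowed 12 hours at 37 deg C, then treated with compounds for 24 hr before luciferase detection reagent is added and luminescence is read after 12 min at room temperature. The HEK293 line carries constitutively active GLP-1R with a cAMP-responsive reporter.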
ClpP mod – qHTS Assay for Activators of ClpP | ATP-dependent Clp protease proteolytic subunit (Bacillus subtilis (strain 168)), P80244 | purified B. subtilis ClpP, FRET peptide cleavage, 20 min | Potency, µM (titrated, usually from 57.5 µM), for inactives: top-dose activity change, negative = active | hit rate 1.9% among 340,000 | AID 651965, 2013; active = well fitted falling curve with a large enough effect; inconclusive = small, poorly fitted or top-dose-only effect; inactive = no such curve, though single readings can be large or run the other way; also: potency is read from the fitted curve at half-maximal effect; the source files actives as falling curves though it sought activators and does not explain the sign; nearly all actives have a fitted effect of over 65% in size
Target sequence (P80244 whole entry, looked up): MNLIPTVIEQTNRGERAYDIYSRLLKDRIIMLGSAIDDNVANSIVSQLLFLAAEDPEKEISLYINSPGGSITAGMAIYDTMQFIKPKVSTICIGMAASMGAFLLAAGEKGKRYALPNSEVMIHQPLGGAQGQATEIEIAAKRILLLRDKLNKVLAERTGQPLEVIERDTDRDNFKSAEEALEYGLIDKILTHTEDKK
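Purified B. subtilis ClpP, 10 microg/mL final in Tris/HCl pH8 with KCl, BSA, glycerol and Tween-20, cleaved an Abz/nitrotyrosine-quenched decapeptide. Fluorescence (ex 320, em 430) was read at 0 and 20 min at room temperature. Delta was normalized to 5.8 microM ADEP and DMSO/no-enzyme controls.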
HEK293 tox – cytotoxic in the GLP-1 receptor inverse agonist counter-screen; Potency, µM (titrated, usually from 38.3 µM), without a hit: at the top dose activity change, negative = inhibition, actives largely listed as inhibitors; hit rate 0.13% among 410,000; HEK293 cAMP-luciferase reporter cells, luminescence, 24 h; AID 624418;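 also: loss of luciferase light is scored as toxicity; potency is read from the fitted curve at half-maximal effect; % is scaled to controls: 0 for no effect and ±100 for the full control effect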
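To flag toxic compounds, the library was rerun on cells for 24 hr at 37 deg C and 5% CO2. Viability-linked luminescence was captured 12 min after adding luciferase detection reagent.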
GLP1R ag – GLP-1 receptor (human) agonism | P43220 | HEK293 GLP-1R CRE-luciferase, luminescence, 4-6 h; cells express a hypersensitive GLP-1R form | Potency, µM (titrated, usually from 45.6 µM), for the others: at the highest dose activation, actives largely listed as activators | hit rate 0.007% among 380,000 | AID 624172; also: potency is read from the fitted curve at half-maximal effect; % of control where 0% means no effect
p53 reactivation – re-activators of mutant p53; H1299 p53-A138V BP100-luciferase reporter, luminescence, 24 h; Potency, µM (doses to about 92.2 µM), for inactives: at the top dose activity change, positive = activation, usual class: activators; hit rate 0.063% among 320,000; also: potency is read from the fitted curve at half-maximal effect; % of control where 0% means no effect; nearly all actives have a fitted effect of over 45% in size
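p53-null H1299 cells stably carrying temperature-sensitive p53-A138V and a BP100-luciferase reporter were pinned with compounds (4-point, 1:5 series) and held 24 hrs at 37 deg C. Luminescence was read 10 min after detection reagent.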
LDHA block – LDHA (human) enzyme inhibition; activity change, % (values are at about 110 or 230 µM); hit rate 0.15% among 480,000; P00338; purified LDHA, NADH/diaphorase-resazurin fluorescence; hits give low values; in the data active = activity change below about -30%; inconclusive = mostly about -25% to -30%;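 also: plate controls were DMSO wells for no effect and wells without enzyme for full effect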
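Enzyme activity of human lactate dehydrogenase 5 (2 nM; 0.06 mM NADH, 0.2 mM pyruvate, 5 min, RT) is measured via a resazurin/diaphorase fluorescence readout of residual NADH.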
* hit, by the source's call. Most compounds without a hit are left out; they make up all but 2.9% or so of the library. Unless noted, calls follow the shape of the dose curve; as a rule, active = well fitted curve in the direction sought with a large enough effect; inconclusive = small, poorly fitted or top-dose-only effect, or another doubt; inactive = no such curve, though single readings can be large; an effect the other way counts as inactive or inconclusive.

For CN(C(=O)CSc1nc2ccc(NC(=O)CCc3ccccc3)cc2s1)c1ccccc1 the results were GLP1R inv ag 8.9µM*, ClpP mod -8%, HEK293 tox inconclusive and LDHA block -7.
For O=C1NC(c2cccc([N+](=O)[O-])c2)=CCN1c1ccccc1O the results were GLP1R inv ag 4%, ClpP mod 1%, HEK293 tox -4%, GLP1R ag -2%, p53 reactivation 3% and LDHA block 1.
`CCCCCCn1c(=O)n2n(c1=O)[C@@H]1CN(S(=O)(=O)c3ccc(C)cc3)C[C@]1(O)[C@@H](OC(=O)NCc1ccccc1)C2` gave GLP1R inv ag 11µM*, ClpP mod 1%, HEK293 tox -17%, GLP1R ag -3% and LDHA block 3.
For CCc1c(C2CC2)ncn1Cc1cccc(-c2ccccc2)c1 the results were GLP1R inv ag -33%, ClpP mod 1%, HEK293 tox -18% and LDHA block 4.
Screening COc1cccc(-c2ccc(-c3noc(-c4ccncc4)n3)c(OC)n2)c1 returned LDHA block 1.
`O=C(Cn1c(-c2cccs2)cc2cc(F)ccc21)NCCCN1CCN(c2ccccc2F)CC1` gave GLP1R inv ag inconclusive, ClpP mod 32µM*, HEK293 tox -1% and LDHA block -8.
Screening CCN(CC)CCNC(=O)c1cn(CCOC)c(=O)c2c1c1ccccc1n2C returned GLP1R inv ag -6%, ClpP mod 4%, HEK293 tox 0%, GLP1R ag 10%, p53 reactivation -2% and LDHA block 0.
COc1cc2c(cc1NC(=O)c1cc(-c3cccnc3)nc3ccc(C)cc13)oc1ccccc12 was read as GLP1R inv ag 6%, ClpP mod 20µM*, HEK293 tox 1%, GLP1R ag 8%, p53 reactivation -1% and LDHA block 4.
CCCOC(=O)C1=C(C)Nc2nnnn2C1c1cc(Br)ccc1OCC (centres undefined) was read as LDHA block -32*.
COC(=O)c1ccc(-n2c(C)cc(-c3csc(NC(=O)c4ccc(S(=O)(=O)N(C)C)cc4)n3)c2C)cc1 was read as GLP1R inv ag 17%, ClpP mod 1%, HEK293 tox -7%, GLP1R ag -1%, p53 reactivation -4% and LDHA block -8.
`O=C(c1ccco1)N1CCC(c2nc3c(nnn3Cc3ccccc3Cl)c(=O)[nH]2)CC1` gave GLP1R inv ag 49%, HEK293 tox -15%, GLP1R ag 15%, p53 reactivation -1% and LDHA block 0.
CCc1ccc(CNc2ccc3c(c2)ncn3C)cc1 was read as GLP1R inv ag -2%, ClpP mod 28µM*, HEK293 tox 2%, GLP1R ag 7%, p53 reactivation inconclusive and LDHA block 23.
`CCOC(=O)Nc1oc2ccccc2c(=O)c1C` gave GLP1R inv ag 0%, ClpP mod 5µM*, HEK293 tox -3%, GLP1R ag 3%, p53 reactivation 3% and LDHA block -5.
`Clc1nc(-c2ccccn2)nc2scc(-c3ccccc3)c12` gave GLP1R inv ag inconclusive, ClpP mod 28µM*, HEK293 tox inconclusive, GLP1R ag 1%, p53 reactivation 11µM* and LDHA block 4.
Screening CCN(CC)CCCNC(=O)Cn1ncn2cccc2c1=O returned GLP1R inv ag 8%, ClpP mod -1%, HEK293 tox 11%, GLP1R ag -14%, p53 reactivation 11% and LDHA block -5.
For C/C(CCc1oc2ccc(Br)cc2c1-c1ccc(C)o1)=N/O the results were GLP1R inv ag 10µM*, ClpP mod 1%, HEK293 tox 8%, GLP1R ag 2%, p53 reactivation -15% and LDHA block 4.
`CC(C)CC1Nc2ncnc(N3CCCCC3)c2N(Cc2ccccc2)C1=O` (centres undefined) gave GLP1R inv ag inconclusive, ClpP mod -3%, HEK293 tox -28%, GLP1R ag 0%, p53 reactivation -5% and LDHA block 0.
`O=C(Nc1ccccc1C(=O)O)c1ncn[nH]1` gave GLP1R inv ag 93%, ClpP mod 28µM*, HEK293 tox 45%, GLP1R ag 9%, p53 reactivation 9% and LDHA block 5.
CSc1ccc(/C=N/N(C)S(=O)(=O)c2ccc(C)cc2)cc1 was read as GLP1R inv ag inconclusive, HEK293 tox -4%, GLP1R ag 11%, p53 reactivation 2% and LDHA block 1.
`COCCn1cc(C(=O)NCCN(C)C)c2c3ccccc3n(C)c2c1=O` gave GLP1R inv ag -3%, ClpP mod 4%, HEK293 tox 9%, GLP1R ag 10%, p53 reactivation -4% and LDHA block -10.
`CN(CC(=O)Nc1ccc(F)c(F)c1F)C(=O)/C=C/c1ccc(Cl)cc1` gave GLP1R inv ag 9%, ClpP mod 1%, HEK293 tox 3%, GLP1R ag -4%, p53 reactivation -3% and LDHA block -5.
For CCN(CC)S(=O)(=O)c1ccc(C(=O)Nc2cc3oc4ccccc4c3cc2OC)cc1 the results were GLP1R inv ag 13%, ClpP mod 107%, HEK293 tox 15%, GLP1R ag 0%, p53 reactivation -7% and LDHA block -5.
For COc1ccccc1-c1cc(C(F)(F)F)nc(S(=O)(=O)CCCC(=O)Nc2cccnc2Cl)n1 the results were GLP1R inv ag inconclusive, HEK293 tox 8.9µM*, GLP1R ag -3%, p53 reactivation -18% and LDHA block -10.
CCOc1ccc(NC(=O)Cn2nnc(-c3ccccc3NC(=O)CC)n2)cc1 was read as GLP1R inv ag inconclusive, ClpP mod -1%, HEK293 tox -14%, GLP1R ag -6%, p53 reactivation 7% and LDHA block -2.
Screening CCOCCCn1c(=N)c(C(=O)NCC2CCCO2)cc2c(=O)n3cccc(C)c3nc21 (centres undefined) returned GLP1R inv ag 11%, ClpP mod 4%, HEK293 tox inactive, GLP1R ag -3% and LDHA block 1.
COC(=O)C1=CN(C)C=C(C(=O)OC)C1c1ccccc1OCc1ccccc1 was read as LDHA block 8.
COc1ccccc1C(=O)NC(=O)COC(=O)CCOc1ccccc1C was read as GLP1R inv ag 2%, ClpP mod -4%, HEK293 tox -6%, GLP1R ag -12%, p53 reactivation 4% and LDHA block -3.
`Cc1ccc(N=C2NC(=O)c3cc([N+](=O)[O-])ccc32)cc1` gave GLP1R inv ag 11%, ClpP mod -2%, HEK293 tox -26%, GLP1R ag 3%, p53 reactivation 15% and LDHA block -5.
